Source: PubChem BioAssay (NCATS)
Records with an inconclusive call do not appear. Active and inactive are the calls of the source. Calls follow the shape of the dose curve; as a rule, active = well fitted inhibition curve with a large enough effect; inconclusive = small, poorly fitted or top-dose-only effect; inactive = flat fitted curve, though single readings scatter.

assay: Cytometry Cell-Based qHTS for Inhibitors of the mTORC1 Signaling Pathway in MEF cells (AID 2668); settings: mTORC1 pathway readout; series mostly up to 38.3 µM; activity change, negative = inhibition: at the top concentration;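 as to activity change, negative = inhibition: Tsc2-/- p53-/- mouse embryonic fibroblasts stably re-expressing wild-type Tsc2; percent cells positive for phospho-rpS6 Ser235/236 relative to propidium iodide stain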
From the text: NIH Molecular Libraries Probe Production Centers Network [MLPCN]
NIH Chemical Genomics Center [NCGC]
Assay Submitter (PI): Blenis, John; Hoffman, Greg; Harvard University
NCGC Assay Overview: The mammalian target of rapamycin (mTOR) is an intracellular serine/threonine kinase Aberrant regulation of mTOR signaling plays a causative role in a number of human diseases, including cancer, benign tumors such as lymphangioleiomyomatosis (LAM) and Tuberous Sclerosis Complex (TSC), and metabolic diseases such as diabetes and obesity. This project aims to identify inhibitors of ribosomal protein S6 (rpS6) phosphorylation. The phosphorylation of rpS6 is a key event downstream of mTOR activation. The assay uses a phospho-specific antibody of phospho-rpS6 to detect inhibitors of mTOR activation. Mutations in the Tsc1 and Tsc2 genes are the underlying genetic lesions responsible for TSC, causing constitutive activation of the mTORC1 pathway and leading to profound effects on cell metabolism. Aberrant metabolism in cancer has recently received significant attention as a target to develop therapeutic agents in the treatment of cancer.1 As Tsc2-/- cells have lost the ability to respond to energy and growth factor deprivation, these cells are unable to properly down regulate cellular biosynthetic processes in response to metabolic stress, and are thus extremely sensitive to glucose deprivation-induced death.2 A central goal of this project is to explore the unique cell survival and metabolic properties of cells with Tsc1 or Tsc2 by screening for compounds that selectively target the Tsc2-/- MEFs by screening both Tsc2-/- and WT MEF cell lines. We hope to better understand these aspects of TSC physiology in order to exploit them for therapeutic benefit.
NCGC Acumen Assay Protocol:
For quantitative high throughput analysis of mTORC1 signaling, we developed a cell-based assay for immuno-fluorescence based detection of rpS6 phosphorylation on the Acumen Explorer that will be used a platform for the primary small molecule screen. Mouse embryonic fibroblasts (MEFs) are cultured in 1536-well plates using DMEM + 10% FBS. Twenty-four hrs after plating, test compounds (solubilized in DMSO) are delivered and incubated with the cells for 24 hrs at 37 degree Celsius. Following the incubation, media with compound is aspirated and the cells are fixed in 4% paraformaldehyde (PFA) containing PBS + 0.2% TX-100. Next, PFA is aspirated, cells are washed two times with PBS plus 0.2% TX-100 and the cells are blocked for 1 hr at room temperature (blocking buffer: LiCOR Blocking Buffer plus 0.2% TX-100). This is followed by aspiration and staining with Alexa-488 conjugated-phospho-rpS6 Ser235/236 antibody for 2 hours at room temperature (Cell Signaling Technology # 4803, 1:50 dilution in blocking buffer). Cells are washed two times with PBS plus 0.2% TX-100, and stained with 10 uM propidium iodide (PI) for 20-25 minutes for cell number measurement (1:500 dilution of Hoescht staining is also added for IN Cell imaging). The plates are scanned on the Acumen Explorer laser scanning instrument (TTP Labtech) using the 488nm laser for simultaneous excitation of the Alexa-488 and PI. The fluorescence emission from the Alexa-488 conjugated rpS6 phospho-235/236 antibody staining is selected using a […] band pass filter. Fluorescence emission from the PI stain is selected using a 575-640 nm band pass filter. The normalized phospho-S6 staining is calculated as the ratio of the integrated Alexa 488 intensity divided by the integrated PI intensity for the single concentration rapamycin control (7.5 nM) and DMSO columns. […] Inhibition of the pathway is defined based on the normalized phospho-S6 intensity in rapamycin treated cells. […]
Potency is read from the fitted curve at half-maximal effect.

SMILES | activity change, negative = inhibition | Potency
CNC(=O)c1cc2c(cn1)[nH]c1ccccc12 | 3.32% (inactive) | 
COC1(C2=NCCN2)COc2ccccc2O1 (stereo not given) | -4.15% (inactive) | 
C=CC[C@H](N)C(=O)O | -2.95% (inactive) | 
CCCCCC[C@@H]([C@@H](C)O)n1cnc2c(N)ncnc21 | 5.07% (inactive) | 
Nc1ccc(CCNc2ncnc3c2ncn3C2OC(CO)C(O)C2O)cc1 (stereo not given) | 18% (inactive) | 
NC1CONC1=O (stereo not given) | 0.26% (inactive) | 
CCCCCCCCCC[Si](C)(C)CCC(=O)NC(Cc1ccc(C)cc1)c1ccccc1 (stereo not given) | 8.08% (inactive) | 
Nn1nnc2ccccc21 | 4.98% (inactive) | 
CCCc1c(OCCCOc2ccc(OCC(=O)O)cc2)ccc(C(C)=O)c1O | 5.11% (inactive) | 
COC(=O)[C@H](NC(=O)c1cc(-c2ccccc2)nc2ccccc12)c1ccccc1 | -0.856% (inactive) | 
CC(C)NCC(O)COc1ccc(CC(N)=O)cc1 (stereo not given) | -2.67% (inactive) | 
Nc1nc2c(cnn2CCc2ccccc2)c2nc(-c3ccco3)nn12 | -28% (inactive) | 
O=[N+]([O-])c1cccc2c(Br)[nH]nc12 | -11.5% (inactive) | 
COc1ccc(CCN(C)CCc2ccc(OC)c(OC)c2)cc1OC | 5.17% (inactive) | 
C=C(C)C1CC=C(C(=O)O)CC1 (stereo not given) | 7.21% (inactive) | 
COc1cc(/C=C(\C#N)C(=O)Nc2nnc(C(F)(F)F)s2)ccc1OCc1ccc(C(F)(F)F)cc1C(F)(F)F | -1.23% (inactive) | 
O=C(O)[C@H]1NCCC[C@H]1C(=O)O | 0.197% (inactive) | 
Cc1ccccc1/C=C/C1=NCCN1 | 6.88% (inactive) | 
O=c1ccn([C@@H]2O[C@H](COP(=O)(O)OP(=O)(O)O)[C@@H](O)[C@H]2O)c(=O)[nH]1 | 7.45% (inactive) | 
C[C@H](O)C(=O)C1=Nc2c(nc(N)[nH]c2=O)NC1 | 6.49% (inactive) | 

SMILES | activity change, negative = inhibition | Potency
Cc1cccc(C(=O)NCN2CCN(c3ccccc3C#N)CC2)c1 | -7.76% (inactive) | 
CCOC(=O)C12CC1/C(=N/O)c1ccccc1O2 (stereo not given) | -2.32% (inactive) | 
Nc1nc2c(nc(Br)n2C2OC3COP(=O)(O)O[C@@H]3C2O)c(=O)[nH]1 (stereo not given in full) | 8.28% (inactive) | 
CN1C2CCC1CC(OC(c1ccccc1)c1ccccc1)C2 (stereo not given) | -2.65% (inactive) | 
NCCS(=O)O | -3.07% (inactive) | 
COc1cc(/C=C(\C#N)C(=O)c2ccc(O)c(O)c2)cc(I)c1O | -2.1% (inactive) | 
N[C@H](C(=O)O)c1cc(O)cc(O)c1 | 7.5% (inactive) | 
N[C@@H](CS(=O)O)C(=O)O | 1.61% (inactive) | 
Cc1ccc([N+](=O)[O-])cc1S(=O)(=O)N(C)C | 6.83% (inactive) | 
CC(N)(Cc1ccc(O)cc1)C(=O)O (stereo not given) | -1.46% (inactive) | 
CN(C)CCC(c1ccc(Br)cc1)c1ccccn1 (stereo not given) | 13.6% (inactive) | 
O=C(O)C1=CCNCC1 | -4.55% (inactive) | 
CC(N)(C(=O)O)c1ccc(C(=O)O)cc1 (stereo not given) | 8.56% (inactive) | 
N[C@H](C(=O)O)[C@H](O)C(=O)O | -0.204% (inactive) | 
CC(C)C[C@H](NC(=O)C1OC1C(=O)O)C(=O)NCCCCN=C(N)N (stereo not given in full) | 11.4% (inactive) | 
CN1CCc2cc(Cl)c(O)cc2[C@@H](c2ccccc2)C1 | 5.47% (inactive) | 
COC(=O)C(N)Cc1ccc(Cl)cc1 (stereo not given) | 9.32% (inactive) | 
COc1ccc(NC(=O)c2ccc(-c3ccc(-c4noc(C)n4)cc3C)cc2)cc1N1CCN(C)CC1 |  | 5.85 µM (active)
CC(C)C[C@H](NC(=O)[C@H](O)[C@H](N)Cc1ccccc1)C(=O)O | 8.15% (inactive) | 
O=C(OCCN1CCOCC1)C1(c2ccccc2)CCCCC1 | 4.52% (inactive) | 
